Screening results: PubChem BioAssay, National Center for Advancing Translational Sciences (NCATS)
This is one part of a sample in which hits are shown more often than they occur.
Pf Dd2 inh: blocks in vitro growth of P. falciparum Dd2; P. falciparum Dd2 growth, SYBR Green, 72 h; 4.3% of 120,000 active; Potency, µM (titrated, usually from 28.9 µM), without a hit: at the top dose activity, negative = inhibition, usual class: inhibitors; AID 1347417; active = well fitted inhibition curve with a large enough effect;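 also: plate controls were DMSO vehicle for no effect and reference drug for full effect; nearly all actives have a fitted effect of over 65% in size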
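Infected erythrocytes (Dd2, 0.3% parasitemia, 2.5% hematocrit final) are added to compound in RPMI-1640/Albumax II medium, grown 72 h at 37C in low oxygen, then lysed with saponin/Triton-X containing SYBR Green and read by fluorescence.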
* hit, by the source's call; i = inactive; [ ] = remark or other dose. Potency is read from the fitted curve at half-maximal effect.

SMILES	Pf Dd2 inh
Cc1cc(Nc2cccc(Cl)c2)nc2ccc(NC(=O)c3ccc(F)cc3Cl)cc12	-7.8%
O=C(NC1CCCCC1)C1(CCO)CCN(c2ncccn2)C1 (stereo not drawn)	i
OC[C@H]1CCN(c2nnnn2-c2ccc(Oc3ccccc3)cc2)C[C@H]1O	0.1%
O=C(c1ccccc1F)N1CCC(Cc2nc(C3CCOCC3)no2)CC1	16.8%
CCN(CC)C(=O)c1sc2c(c1C)c(=O)n(Cc1ccccc1)c(=O)n2Cc1c(C)cc(C)cc1C	10µM*
Clc1ccc(-c2noc3ncnc(N4CCCCC4)c23)cc1	18.1%
CC(C)N1CC[C@H](c2nc3ccc(C#N)cc3[nH]2)C1	-15.7%[44.1 µM]
Cc1ccc2nc(C)c(C)c(C(=O)NCc3nc(-c4ncccn4)no3)c2c1	-13.4%
COc1ccc2c(c1)C1(CCN(C(=O)CCc3ccccc3)C1)C(=O)N2C (stereo not drawn)	-2.4%
CC(C)c1noc(CC2CCN(C(=O)c3ccc(N(C)C)cc3)CC2)n1	-0.3%
Cc1ccc(OCC(=O)NCC2CCCCC(=O)N2)cc1 (stereo not drawn)	5.0%
Cc1cccc(-n2nc(C)c(CCC(=O)N3CCSCC3)c2Oc2ccccc2)c1	-1.6%
Cc1nccn1Cc1nnc(C2CCN(C(=O)c3cnccn3)CC2)n1C	23.8%
CC(=O)Nc1ccc(CN2CCC23Cc2ccccc2NC3=O)cc1 (stereo not drawn)	-1.4%[44.1 µM]
COc1cccc(C(=O)N2CCC(C3CCN(S(C)(=O)=O)CC3)C2)c1 (stereo not drawn)	15.0%
COc1ccc(NC(=O)Cn2c(=O)n(CC(=O)NCCc3ccccc3)c(=O)c3ccccc32)cc1	19.1%
O=C(NCCOc1ccccc1)c1cnc2n1CCN(Cc1ccccc1O)CC2	0.6%[44.1 µM]
CCOCCOC1CCN(C(=O)Nc2cccc(C)c2)CC1	13.4%
COCc1ccc(C(=O)N2CC[C@](C)(O)[C@H](C)C2)s1	-16.4%
COc1ccc(C(=O)NC2CCN(c3ccc(C)cc3)C2=O)cc1F (stereo not drawn)	i
COc1ccc(C2Cn3cnc(C(=O)N4CCC(C(=O)Nc5ccccc5F)CC4)c3CO2)cc1 (stereo not drawn)	11.2µM*
Cc1cc(CN(C)Cc2cn(-c3cccc(F)c3)nc2-c2ccc(C)o2)n[nH]1	-1.8%
CCC1(N2CCN(C(=O)COc3cccc(Cl)c3)CC2)CCN(S(C)(=O)=O)C1 (stereo not drawn)	i
O=C(NCCOc1ccccc1)c1cnc2n1CCN(Cc1ccc3[nH]ccc3c1)CC2	12.6µM*
CCN(CC)C(=O)[C@@H]1C[C@@H](NC(=O)c2ccn(CC)c(=O)c2)CN1C(C)=O	13.3%
SMILES	Pf Dd2 inh
FC(F)(F)c1ccc(N2C3CCC2CN(Cc2ccc(-c4ccsc4)cc2)C3)cc1	2.2%
O=C(c1ccc(C(F)(F)F)cc1)N1CC(Oc2ccc(F)cc2F)C1	2.7%
CC(C)NC(=O)NC[C@H]1O[C@H](Cc2cc(-c3ccc(F)cc3)on2)CC[C@@H]1O	-6.5%[44.1 µM]
C[S+](=O)([O-])NCCn1ccc2cc(OC3CCN(c4ncc(F)cn4)CC3)cnc21	i
O=C(COc1cccc(-c2nnc3n2CCCC3)c1)NCc1ccc(F)cc1	-9.4%
C#C[C@H]1CN2CC[C@H]1C[C@@H]2CNCc1cccc(C#N)c1	14.1µM*
O=C([C@@H]1C[C@@H](c2ccc(F)cc2)N(Cc2ccccc2)C1)N1CCN(c2ccccn2)CC1	7.08µM*
CCN1C(=O)CCN(CC2CCCCC2)CC12CCOCC2	3.55µM*
Cc1noc(-c2cn(C3CCN(C(=O)c4sccc4C)C3)nn2)n1 (stereo not drawn)	i
O=C(O)COc1ccc(-c2nccc3c2C(=O)N(Cc2cccc(C(F)(F)F)c2)CC(CNC(=O)c2cccc(Cl)c2)O3)cc1 (stereo not drawn)	10µM*
O=C1Nc2ccccc2CN(Cc2ccc(C(F)(F)F)cc2)C12CCNCC2	6.31µM*
CCOC(=O)c1cnc2ccc(Br)cc2c1NCCN1CCOCC1	i
CN1[C@@H](CCC(=O)NCc2cccs2)CNC(=O)[C@@H]2[C@H]1CCN2Cc1ccc(S(C)(=O)=O)cc1	i
O=C1CCC(CNC(=O)c2nc(-c3ccccc3)cc3[nH]ccc23)N1 (stereo not drawn)	3.2%[44.1 µM]
O=C(Cc1ccccc1)N1Cc2ccccc2CC2(CCCN2Cc2ccncc2)C1 (stereo not drawn)	8.91µM*
CC(C)S(=O)(=O)N1CCC(Oc2ncccc2C(=O)N(C)C)C1 (stereo not drawn)	5.7%
CSc1cccc(NC(=O)Nc2ccc(-c3nnc4n3CCCC4)cc2)c1	25.3%
CC1=C(c2ccc(C)c(C)c2)S(=O)(=O)N=C1N1CCC(C(=O)Nc2ccc(Cl)cc2)CC1	i
CCC1(N2CCN(C(=O)COc3ccc(Cl)cc3C)CC2)CCN(C(=O)NC)C1 (stereo not drawn)	-35.0%
C[S+](=O)([O-])N1CCn2cc(C(=O)NCc3ccc(Cl)nc3)nc2C1	22.7%
Cc1nc2c(c(-c3ccc(Cl)cc3)n1)CCN(C(=O)c1ccccc1F)CC2	-15.3%
Cc1ccc(NC(=O)c2sc3nc(-c4ccc(F)cc4)ccc3c2N)cc1F	-0.3%
CCC1(C(=O)Nc2ccc(C)cc2)CCCCC(=O)N1 (stereo not drawn)	-24.2%
Cc1cccc(Nc2nc(Nc3cccc(C)c3)nc(N3CCOCC3)n2)c1	11.2µM*
Cc1ccc(OCCSc2nnc(-c3cccs3)o2)cc1	11.2µM*
SMILES	Pf Dd2 inh
CCOc1ccccc1CNC(=O)c1ccc2c(c1)N(Cc1ccc(C)cc1)CCS2	-2.9%
COc1cccc(CN2CCc3nn(C)c(=O)n3CC2)c1OC	40.1%
COc1cccc(C(=O)NC2CCN(c3cc(-c4ccccc4)[nH]n3)C2)c1 (stereo not drawn)	i
O=C1CCCN1CCCN1C(=O)[C@@H]2C[C@@H](O)CN2C2(CN(C3COC3)C2)C1=O	37.6%[44.1 µM]
CCCOC(=O)c1ccc(Nc2c(C(=O)OCC)cnc3c(C)cc(Cl)cc23)cc1	-23.9%
CCN(CC)CCNC(=O)c1ccc2c(c1)N(Cc1ccccc1)C(=O)c1ccccc1S2=O (stereo not drawn)	i
COc1cccc(CCC(=O)N2CCC3(CC2)NC(=O)N(c2ccccc2)N3)c1	-10.6%
COc1ccccc1C1C=C(c2ccc(C(C)C)cc2)Nc2nnnn21 (stereo not drawn)	i
CN(Cc1ccccc1)C(=O)c1cccc2c1CCN2C(=O)Nc1ccccc1	6.31µM*
CCCCC(Sc1nc2cc3c(cc2c(=O)n1CCCC(=O)NCc1ccc(OC)cc1)OCO3)C(=O)OCC (stereo not drawn)	7.94µM*
Cc1cc(-c2cccc(OCCn3ccnc3)c2)ccn1	-10.1%
COc1cccc(C2c3c(oc4ccc(C)cc4c3=O)C(=O)N2CCCN2CCOCC2)c1OC (stereo not drawn)	22.1%
O=C(NCCc1ccncc1)C1c2ccccc2C(=O)N(Cc2ccccc2)C12CCCC2 (stereo not drawn)	-29.2%
O=C(NCc1ccccc1)N1CCC2(CCCCO2)CC1	-1.9%
CN(C)CC1(COc2ccc(S(C)(=O)=O)cc2)C[C@@H](O)[C@@H](O)C1 (stereo partly drawn)	-4.7%[44.1 µM]
COc1cccc(C(=O)N[C@H]2[C@H](O)[C@H](O)C[C@@H]2c2cccnc2)c1	9.9%[44.1 µM]
